# In PubChem BioAssay AID1851 (National Center for Advancing Translational Sciences (NCATS), 2009):
# Several values for one entry are separate records, joined by “and”; a condition that tells them apart may be missing. Equal values may be shown once. About 5,800 (36%) of roughly 16,000 compounds were called active. Inconclusive results (about 23%) are left out. The call rests on the fitted dose curve; in most records, active means well fitted curve in the direction sought with a large enough effect; inconclusive means small, poorly fitted or top-dose-only effect, or effect the other way; inactive means no such curve, though single readings can be large or run the other way. Some of the results follow.
# Biological target: Cytochrome P450 2C19 (Homo sapiens) (UniProt P33261)
# Sequence (P33261 whole entry, looked up): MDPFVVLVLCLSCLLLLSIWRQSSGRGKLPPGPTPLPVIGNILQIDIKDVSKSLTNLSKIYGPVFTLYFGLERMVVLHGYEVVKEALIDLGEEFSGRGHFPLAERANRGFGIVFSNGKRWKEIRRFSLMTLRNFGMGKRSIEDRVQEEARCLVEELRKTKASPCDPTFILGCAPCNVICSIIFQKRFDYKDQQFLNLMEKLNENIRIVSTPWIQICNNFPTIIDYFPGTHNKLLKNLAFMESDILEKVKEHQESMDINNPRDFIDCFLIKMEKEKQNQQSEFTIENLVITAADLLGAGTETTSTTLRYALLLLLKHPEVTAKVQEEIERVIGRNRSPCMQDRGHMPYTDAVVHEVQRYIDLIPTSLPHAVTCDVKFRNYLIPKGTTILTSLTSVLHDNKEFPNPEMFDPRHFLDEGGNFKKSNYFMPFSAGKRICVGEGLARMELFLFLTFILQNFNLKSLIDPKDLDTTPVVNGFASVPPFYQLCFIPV
# Test: Cytochrome panel assay with activity outcomes
# Conditions: recombinant CYP, pro-luciferin dealkylation, luminescence, p450-cyp2c19; series mostly up to 57.1 µM; activity, negative = inhibition: at the top concentration
# Description: The P450 gene superfamily is involved in the metabolism and clearance of xenobiotics. This assay used various human CYP P450 isozymes to measure the dealkylation of various pro-luciferin substrates to luciferin. The luciferin is then measured by luminescence after the addition of a luciferase detection reagent. Pro-luciferin substrate concentration in the assay was equal to its KM for its CYP P450 isozyme. Inhibitors and some substrates limit the production of luciferin, and decrease measured luminescence.
# NCGC Assay Protocol Summary:
# 1, Reagent, 2 uL, Isozyme and Pro-Luciferin
# 2, Library compounds, 23 nl, 40 uM to 0.24 nM dilution series
# 3, Controls, 23 nl, Isozyme specific inhibitor
# 4, Reagent, 2 uL, NADPH regeneration solution
# 5, Incubation time, 60 min, Isozyme specific temperature
# 6, Reagent, 4ul, Detection reagent
# 7, Incubation time, 20 min, Isozyme specific temperature
# 8, Detection, 1 sec, ViewLux luminescent read
# The luciferase-based P450-GloTM Screening Systems were obtained from Promega (Madison, WI) for CYP 1A2 (V9770), CYP 2C9 (V9790), CYP2 C19 (V9880), CYP 2D6 (V9890), and CYP 3A4 Luciferin-PPXE (V9910) and were adapted for 1,536-well microplates and an automated protocol. The control compounds furafylline for 1A2 (F124), sulfaphenazole for CYP 2C9 (S0758), ketoconazole for CYP 2C19 (K1003), quinidine for 2D6 (Q3625), and ketoconazole for 3A4 (K1003) were purchased from Sigma Aldrich (St. Louis, MO). Recombinant P450 enzymes were obtained from baculovirus constructs expressed in insect cells (BD/Gentest).
# Medium-binding white solid Kalypsys plates used. Mixtures kept on ice. 1A2: 10 nM 1A2, 100 uM Luc-ME, 100 mM KPO4; 2C9: 10 nM 2C9, 100 uM Luc-H, 25 mM KPO4; 2C19: 5 nM 2C19, 10 uM Luc-H EGE, 50 mM KPO4; 2D6: 5 nM 2D6, 30 uM Luc-ME EGE, 100 mM KPO4; 3A4: 10 nM, 25 uM Luc-PPXE. All amounts are reflected in their final concentration, working concentration is 2x.
# NADPH regeneration solution: 1.3 mM NADP+, 3.3 mM glucose-6-phosphate, 3.3 mM MgCl2, 0.4 U/mL glucose-6-phosphate dehydrogenase for all isozymes, 200 mM KPO4 for 3A4. Mixture prepared at RT but kept on ice during automated run.
# RT incubation in auxilliary plate hotel for 1A2, 2D6, and 3A4; 37C for 2C9 and 2C19.
# Keywords: P450, CYP1A2, CYP2C19, CYP2C9, CYP2D6, CYP3A4, Luciferase, MLSMR, MLSCN, NIH Roadmap, qHTS, NCGC
# On the % scale 0 is the no-effect control and ±100 the full control effect.
Structure (SMILES),AC50,"activity, negative = inhibition"
Cc1ccc(C(=O)COC(=O)CNC(=O)Cc2ccccc2)cc1[N+](=O)[O-],,-20.8% (inactive)
CCNc1ncc2nc(-c3cn(C)c4ccccc34)c(=O)n(-c3ccccc3)c2n1,,-27.1% (inactive)
Cc1ccc(OCC(=O)NNC(=O)c2cc3ccccc3o2)cc1,,-12.6% (inactive)
Cc1oc(-c2ccccc2F)nc1CSCC(=O)NCc1ccc2c(c1)OCO2,1.78 µM (active),
CCOC(=O)c1c(C)[nH]c(C)c1C(=O)COC(=O)c1ccc(S(=O)(=O)N(CC)CC)cc1,1.12 µM (active),
Cc1ccccc1C(=O)NN(C)c1nc2ccccc2nc1C(F)(F)F,0.355 µM (active),
C[C@@H](C(=O)Nc1ccc2ccccc2c1)[C@H]1C[C@]1(C)[C@H](NS(=O)(=O)c1ccc(-c2ccccc2)cc1)c1ccccc1,,-37.2% (inactive)
Cn1cc(-c2nc3cnc(N4CCNCC4)nc3n(C)c2=O)c2ccccc21,10 µM (active),
CCn1ccc(C(=O)NC2=C(C#N)CCC2)n1,,-26.6% (inactive)
COc1ccc(S(=O)(=O)N2CCN(CC(=O)Nc3cccc(F)c3)CC2)cc1,4.47 µM (active),
O=C(NOC(=O)c1cc(Br)ccc1Cl)c1cccs1,,22.5% (inactive)
CC(C)NC(=O)N1CCCC2(CCN(S(=O)(=O)c3ccccc3)CC2)C1,,-25% (inactive)
CCC(CC)C(=O)NCc1ccc2c(c1)cc(C)n2C,14.1 µM (active),
COc1ccc(-n2c(=O)c(-c3cccs3)nc3cnc(Oc4ccccc4)nc32)cc1,inactive,
COc1ccc(NS(=O)(=O)c2ccc(I)cc2)cc1N1CCN(C)CC1,,-0.637% (inactive)
N#C/C(=C\c1ccc(O)c(O)c1)C(=O)NCCc1ccccc1,,-40.2% (inactive)
COc1ccc(N(CC(=O)Nc2cccc(C)c2)S(=O)(=O)c2c(C)n[nH]c2C)cc1,0.794 µM (active),
Cn1c(=O)c2[nH]c(/N=N\N3CCN(CCO)CC3)nc2n(C)c1=O,,7.88% [at 11.4 µM] (inactive)
CCCN(CCC)C(=S)NC(=O)c1ccc(Cl)cc1Cl,2.51 µM (active),
Cn1cccc1C(=O)N1CCC2(CCCN(c3cccc(-c4ccccc4)c3)C2)CC1,10 µM (active),
Cc1cccc(CNc2ncnc3ccc(-c4ccoc4)cc23)c1,7.94 µM (active),
O=C(NCC1CCCO1)C1c2ccccc2C(=O)N1Cc1ccc2c(c1)OCO2 (configuration not stated),,-28% (inactive)
O=S(=O)(NCc1cc(-c2ccccc2Cl)no1)c1ccccc1,0.158 µM (active),
COn1c(SCc2cccc(Cl)c2)nc2ccccc2c1=O,2.24 µM (active),
COC(=O)[C@@]1(Cc2ccc(OC)cc2)[C@H]2c3cc(C(=O)N4CCCC4)n(CCc4c[nH]c5cc(F)ccc45)c3C[C@H]2CN1C(=O)c1ccccc1,3.98 µM (active),

Structure (SMILES),AC50,"activity, negative = inhibition"
Cc1cc(N)n2ncc(-c3ccc(Cl)cc3)c2n1,15.8 µM (active),
NC(=NCCC[C@H](N)C(=O)O)NO,,13.3% (inactive)
Cc1ccccc1-c1nc(NC2CC2)c2ccccc2n1,,-33.8% (inactive)
O=c1[nH]n(-c2cccc3cccnc23)c(=O)c2ccccc12,11.2 µM (active),
COc1cccc(NC(=O)Cc2c(C(=O)O)[nH]c3ccccc23)c1,,-10.4% (inactive)
COC(=O)C/C=C\[C@@H](C)[C@@H](/C=N\O[C@@H](C)c1cn([C@H](CO)Cc2ccccc2)nn1)OC,,-27.6% [at 11.4 µM] (inactive) and -8.78% [at 11.4 µM] (inactive)
Nc1ccc(C(=O)NCC(=O)O)cc1,,5.57% [at 25.6 µM] (inactive)
O=C(Nc1ccccc1)N1CC[C@@]2(CCCN(C(=O)c3cnccn3)C2)C1,,20.3% (inactive)
CCCN1CCC(=NNC(=O)c2ccc(Br)o2)CC1,25.1 µM (active),
CCCCCCCCCCCCC(=O)N1CCCC[C@H]1CNC(=O)[C@@H](N)CCCCN,7.94 µM (active),
O=C(O)Cn1c(-c2ccccc2)nc2ccccc21,,-3.11% (inactive)
N#Cc1cccc(NC(=O)N2CC[C@@]3(CCCNC3)C2)c1,,-30.4% (inactive)
Nc1ccccc1N=Nc1c(S(=O)(=O)O)cc2cc(S(=O)(=O)O)cc(O)c2c1O,,-13.7% [at 11.4 µM] (inactive)
CN(CC(=O)Nc1cccc2c1CCCC2)S(=O)(=O)c1ccc(Br)cc1,5.01 µM (active),
N#Cc1ccc(CN2CCC3(CC2)CCN(S(=O)(=O)c2ccccc2)CC3)cc1,,5.6% (inactive)
CCOc1[nH]n(-c2ccccc2)c(=O)c1C=Nc1ccc(Cl)cc1,8.91 µM (active),
CCOc1ccc(-c2nn(-c3ccccc3)cc2/C=C(\C#N)S(=O)(=O)c2ccccc2)cc1C,,-13.4% (inactive)
C[N+](C)(C)CCO,,-4.75% (inactive)
COC(=O)C1=C(N)N(c2ccccc2C(F)(F)F)C2=C(C(=O)CCC2)C1c1ccc2c(c1)OCO2 (configuration not stated),20 µM (active),
O=C(c1cnccn1)N1CCC2(CCCN(c3ncccn3)C2)CC1,,-29.3% (inactive)
COCCN(C(=O)c1ccco1)c1nnc(-c2ccc(OC)cc2)s1,15.8 µM (active),
Cc1ccc(N2C(=O)CSC2c2cccnc2)cc1F (configuration not stated),20 µM (active),
O=C(CCC1CCCCC1)Nc1c2c(nn1-c1ccc(F)cc1)CS(=O)(=O)C2,15.8 µM (active),
COc1ccccc1CN1CCCC2(CCN(S(C)(=O)=O)CC2)C1,,4.75% (inactive)
CCOC(=O)c1cc(C#N)c(Oc2ccccc2OC)nc1-c1ccccc1,6.31 µM (active),

Structure (SMILES),AC50,"activity, negative = inhibition"
CCn1c(CCNC(=O)c2ccccc2Cl)n[nH]c1=S,,-10.1% (inactive)
Cc1ccc(C(=O)c2c[nH]c(C(=O)NCCCN3CCOCC3)c2)cc1,,-7.11% (inactive)
Cc1ccccc1OCC(O)Cn1c2ccccc2c2ccccc21 (configuration not stated),0.631 µM (active),
Br/C(=N\Nc1nn[nH]n1)c1ccncc1,,22.2% [at 11.4 µM] (inactive)
COc1ccc(N2CCN(c3nc(Nc4ccc(F)cc4)nc(OC)n3)CC2)cc1,,-29% (inactive)
Cc1nnc(SCc2nc(N)nc(Nc3ccccc3)n2)s1,14.1 µM (active),
COc1ccc(NC(=O)c2ccc(C(=O)c3cc(OC)ccc3OC)cc2)cc1,,9.75% (inactive)
Cc1ccc(-n2nnnc2-c2cnc3ccc(Cl)cc3c2-c2ccccc2)cc1,7.94 µM (active),
O=C(O)c1ccc(Nc2ccnc3cc(Cl)ccc23)cc1O,,-17.2% [at 11.4 µM] (inactive)
O=C1NC(=O)C(c2ccccc2)(c2ccccc2)N1,,10.9% (inactive)
CCOc1cc(CNCCc2ccc(S(N)(=O)=O)cc2)cc(Cl)c1OCc1ccccc1,3.55 µM (active),
COc1ccccc1-c1c(C(F)(F)F)oc2cc(OC(=O)c3cccc([N+](=O)[O-])c3C)ccc2c1=O,0.631 µM (active),
Cc1cccc2cc(CN(Cc3ccccc3)C(=O)c3cccc(F)c3)c(Cl)nc12,2.82 µM (active),
COc1ccc(CN(CCC#N)C(=S)NC(=O)c2ccccc2)cc1,7.94 µM (active),
Cc1ccc(Oc2ccccc2/C=C2\SC(=O)N(C)C2=O)cc1,6.31 µM (active),
COc1cccc(Nc2ncc3nc(-c4ccc(Cl)cc4)c(=O)n(C4CC4)c3n2)c1,,-31.9% (inactive)
CC(C)Cn1c(-c2nn(C)cc2Cl)n[nH]c1=S,15.8 µM (active),
O=C(c1cc(C(F)(F)F)cc(C(F)(F)F)c1)N1CCC[C@@]2(CCN(c3ncccn3)C2)C1,,3.94% (inactive)
Fc1ccc(CSc2ncnc3sc4c(c23)CCCC4)cc1,0.891 µM (active),
Cc1ccc(=O)n(-c2ccccc2)c1,,-31.4% (inactive)
Cc1ccc(N2C(=O)CC(c3ccsc3)C3=C2CC(C)(C)CC3=O)cc1 (configuration not stated),2.51 µM (active),
S=C(CSc1ccccc1)Nc1cccc2ccccc12,0.794 µM (active),
O=C(O)/C(=C\c1ccc(O)cc1)c1cccc2ccccc12,,-11.8% [at 11.4 µM] (inactive)
O=C(N/N=C/c1ccc(O)cc1)c1csc2ccccc12,14.1 µM (active),
CCC(=O)c1ccc(OCC(O)CN(CCc2ccccc2)Cc2ccccc2)cc1 (configuration not stated),1.12 µM (active),

Structure (SMILES),AC50,"activity, negative = inhibition"
CC(NC(=O)CCSc1nc(-c2ccco2)cc(C(F)(F)F)n1)c1ccccc1 (configuration not stated),1.41 µM (active),
Cc1c(Br)cc(C(=O)NC2CCCCC2)c(C)c1C,14.1 µM (active),
COc1ccc(C(C(=O)NC2CCCCC2)N(C(=O)Cc2c[nH]c3ccccc23)c2ccc(NC(C)=O)cc2)cc1OC (configuration not stated),10 µM (active),
Cc1cc(C)c(Cn2cnc(-c3ccc([N+](=O)[O-])cc3)c2)c(C)c1,3.16 µM (active),
Cc1cccc(Cn2ncc(Cl)c(Cl)c2=O)c1,8.91 µM (active),
O=C(O)c1ccc(NS(=O)(=O)Cc2ccccc2)cc1,,-9.9% [at 11.4 µM] (inactive)
CCC1(c2ccccc2)C(=O)NCNC1=O,inactive,
O=C(Nc1ccc(Cl)c(C(F)(F)F)c1)C1CCCN(S(=O)(=O)c2cnc[nH]2)C1 (configuration not stated),0.562 µM (active),
Cc1ccccc1-c1cncnc1Nc1ccc(F)cc1,5.01 µM (active),
COc1cccc(-c2csc(N3CCN(CC(=O)NNC(=O)c4ccc(Cl)cc4)CC3)n2)c1,1.26 µM (active),
CC(C)(C)N1C(=O)[C@H]2[C@H]3[C@H](O)[C@H](O)C/C(=N/NC(=O)OCc4ccccc4)[C@H]3CC[C@@H]2C1=O,,41% [at 11.4 µM] (inactive)
CCOC(=O)N1CCN(C(=O)CNS(=O)(=O)c2cccs2)CC1,8.91 µM (active),
CCc1ccc2c(-c3cccc(Cl)c3)nc(=O)n(CC)c2n1,,-44.4% (inactive)
CO[C@H]1COC(=O)[C@H](C)NC(=O)C/C=C\[C@@H](C)[C@@H](NS(=O)(=O)c2ccc(C)cc2)COC(=O)[C@H](OCc2ccccc2)/C=C\[C@@H]1C,,6.49% [at 11.4 µM] (inactive)
CC(C)=CCC/C(C)=C/CO/N=C1/C[C@@H](O)[C@@H](O)[C@@H]2[C@@H]3C(=O)N(Cc4ccc5c(c4)OCO5)C(=O)[C@H]3CC[C@H]12,,-41.4% [at 11.4 µM] (inactive)
COc1ccc(CNc2ncnc3ccc(-c4ccccc4CN(C)C)cc23)c(OC)c1,15.8 µM (active),
CCOC(=O)c1sc2nc3c(cc2c1N)COC(C)(CC)C3 (configuration not stated),25.1 µM (active),
C/C(CCN1CCc2nc(-c3ccccc3)c(-c3ccccc3)cc2C1)=N\OC[C@@H](O)[C@@H]1O[C@@H]2OC(C)(C)O[C@@H]2[C@H]1O,,3.78% [at 11.4 µM] (inactive)
O=C(COc1ccc(Br)cc1)Nc1ccc([N+](=O)[O-])cn1,2.82 µM (active),
C#CCCCO/N=C1/C[C@@H](O)[C@@H](O)[C@@H]2[C@@H]3C(=O)N([C@@H](C)c4ccccc4)C(=O)[C@H]3CC[C@@H]12,,-27.9% [at 11.4 µM] (inactive)
Cc1ccc(C(=O)N/C(=C\c2ccc([N+](=O)[O-])cc2)C(=O)NCCc2ccccc2)cc1,2 µM (active),
CN(C)CCCNc1ncnc2nc[nH]c12,,19.7% [at 11.4 µM] (inactive)
